As usually defined, the inhibition is the drop in the measured response relative to a control, in per cent.

The campaign covered roughly 190,000 compounds. About 240 (0.13%) were called active. This is one part of a sample in which actives are shown more often than they occur. A number with no mark means an inactive call. Rule as the data show it: active = inhibition above about 40%.

Five compounds from PubChem BioAssay AID1008 (NMMLSC, 2008) can be followed below.

Sequence of Bcl-2-related protein A1 (Homo sapiens) (Q16548 whole entry, looked up): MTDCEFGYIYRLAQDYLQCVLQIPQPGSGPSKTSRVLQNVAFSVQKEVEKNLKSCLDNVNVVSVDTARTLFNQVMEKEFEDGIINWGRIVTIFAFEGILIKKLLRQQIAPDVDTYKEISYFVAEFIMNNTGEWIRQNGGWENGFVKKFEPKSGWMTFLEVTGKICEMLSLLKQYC

The test concerns the target Bcl-2-related protein A1 (Homo sapiens) (UniProt Q16548). In words: inhibitors of Bim binding to Bfl-1, primary screen, biochemical, multiplexed, bead-based flow cytometry (AID 1008).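 Also: 0% = wells without compound plus tracer and 100% = blocker peptide.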 The settings on record: Bim-Bfl-1 binding inhibition, at 10 µM, hits give high values.
Turning to `O=c1[nH]c(=S)n(C2CC2)c(O)c1/C=N/N1CCOCC1`, the inhibition was -14%. For the compound `Cc1cccc(-n2c(O)c(/C=N/N3CCOCC3)c(=O)[nH]c2=S)c1`, the inhibition was 41% (active). Consider `C=CCn1c(O)c(/C=N/N2CCOCC2)c(=O)[nH]c1=S`, for which the inhibition was 3%.

Turning to `N#Cc1ccc(Cn2cc(C(=O)c3ccco3)c3ccccc32)cc1`, the inhibition is -4%. With `CCOC(=O)C1(Cc2ccc(Cl)cc2)CCN(C(C)CCn2cccn2)CC1` (stereo not given), the inhibition was 0%.
